Shown are actives, neighbours in structure and some others; about 3% of the full set was active somewhere.
PMP22 txn = modulators of PMP22 gene transcription in S16 Schwann cells; S16 Pmp22-F2sN Schwann cells, FLuc/NLuc coincidence luminescence, 24 h; Potency, µM (highest dose often 57.5 µM), for the others: at the top dose activity change, negative = inhibition, usual class: inhibitors; 43,000 compounds, 2% hits; AID 1508649; active = clear falling dose curves in both reporters; inconclusive = both reporters move, but less clearly or upward; inactive = either reporter flat; the % is the NLuc reporter signal; note: potency is the fitted concentration of half-maximal effect; % is set by controls: 0 for no effect and ±100 for the full control effect
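Luminescent read-out of sequential FLuc and NLuc signals from a reporter embedded in the Pmp22 3' UTR of S16 Schwann cells, taken after 24 h compound exposure at 37C; compounds reducing both signals score as inhibitors of expression.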
SKOV3 invasion = ovarian cancer metastasis inhibition, 3D TME model; SKOV3ip1-GFP adhesion/invasion on 3D omental model, fluorescence; 46,000 compounds, 0.1% hits; Potency, µM (top dose mostly 45.8 µM), inactives show at the highest dose activity change, negative = inhibition, usual class: inhibitors; AID 1963576;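 note: potency is the fitted concentration of half-maximal effect; plate controls were DMSO wells for no effect and tomatine positive control wells for full effect; nearly all actives have a fitted effect of over 65% in size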
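Primary human omental fibroblast/mesothelial 3D culture pre-formed 48 h. SKOV3ip1-GFP cells added with compounds (0.36-46 umol/L), incubated 2 h RT/16 h 37 C, fixed; GFP cells quantified at 488/509 nm.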
pS6 MEF inh = reduces mTORC1 signaling in Tsc2 and p53 null MEF cells; Tsc2-/- p53-/- MEF, phospho-rpS6 immunofluorescence/PI, 24 h; Potency, µM (doses to about 38.3 µM), for inactives: top-dose activity change, negative = inhibition, hits mostly inhibitors; 44,000 compounds, 0.78% hits;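 note: potency is the fitted concentration of half-maximal effect; plate controls were DMSO for no effect and rapamycin for full effect; nearly all actives have a fitted effect of over 50% in size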
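Plate MEFs (Tsc2-/-, p53-/-, empty vector) in DMEM/10% FBS; after 24 h add compound, incubate 24 h at 37 degree Celsius; fix in PFA/TX-100, block, stain phospho-rpS6 and 10 uM PI; scan at 488 nm; report % positive cells.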
p53null 32C tox = p53 null cell cytotoxicity, permissive temperature. H1299-neo p53 null cells, ATP luminescence, 24 h, 32C. AID 903. Potency, µM (highest dose often 46.1 µM), for the others: at the highest dose activity change, negative = cytotoxicity, most hits filed as cytotoxic. 55,000 compounds, 0.62% hits;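 note: potency is the fitted concentration of half-maximal effect; 0% = DMSO only and -100% = full killing by 100 µM tamoxifen; nearly all actives have a fitted effect of over 55% in size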
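We seeded p53-null H1299-neo cells, incubated them overnight at 37C, and added compounds across a range up to 46 uM. After 24 hours at 32C, ATP reagent was applied for 20 min at room temperature and luminescence recorded.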
S16 viability = cytotoxicity in S16 Pmp22-F2sN Schwann cells. Potency, µM (highest dose often 57.5 µM), inactives show top-dose activity change, negative = cytotoxicity, most hits filed as cytotoxic. S16 Pmp22-F2sN Schwann cells viability, CellTiter-Glo, 24 h. 43,000 compounds, 0.48% hits. AID 1508642; note: potency is the fitted concentration of half-maximal effect; % is set by controls: 0 for no effect and ±100 for the full control effect; nearly all actives have a fitted effect of over 65% in size
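Viability was measured by CellTiter-Glo luminescence (15 min, room temperature). This followed 24 h at 37 °C of compound exposure (23 nL pin transfer) in S16 Pmp22-F2sN Schwann cells, 500-1,000 per well.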
p53null 39C kill = selectivity test: cytotoxicity in p53 null cells, nonpermissive temperature | H1299 p53-null (neo) cells, 39C, ATPlite viability, 24 h | Potency, µM (series often up to 46.1 µM), for the others: top-dose activity, negative = cell killing, hits mostly cytotoxic | 55,000 compounds, 0.97% hits;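 note: potency is the fitted concentration of half-maximal effect; 0% = DMSO only and -100% = full killing by 100 µM tamoxifen; nearly all actives have a fitted effect of over 50% in size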
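Following overnight plating at 37C (600 cells/well), H1299-neo or H1299-p53A138V cells are dosed up to 46 uM. Incubation lasts 24 hr at 39C before ATP detection.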
NLuc sat counter = NanoLuc enzyme inhibition artifact for PMP22 screen | 690 compounds, 4% hits | shares compounds with PMP22 txn | Secreted NLuc enzyme (filtered S16 cell medium), Nano-Glo luminescence | Potency, µM (doses to about 57.5 µM), for inactives: top-dose activity change, negative = inhibition, usual class: inhibitors; note: potency is the fitted concentration of half-maximal effect; % is set by controls: 0 for no effect and ±100 for the full control effect
NLuc Km ctr = inhibits NanoLuc under Km conditions, PMP22 counter-screen; shares compounds with PMP22 txn; secreted NLuc enzyme, coelenterazine luminescence, Km conditions; AID 1508639; Potency, µM (series often up to 57.5 µM), for the others: top-dose activity change, negative = inhibition, most hits filed as inhibitors; 690 compounds, 5% hits; note: potency is the fitted concentration of half-maximal effect; % is set by controls: 0 for no effect and ±100 for the full control effect
FLuc counter = inhibits firefly luciferase, PMP22 counter-screen; purified P. pyralis FLuc, luminescence, 10 min; 690 tested, under 10 active; Potency, µM (series often up to 57.5 µM), without a hit: at the top dose activity, negative = inhibition, usual class: inhibitors; shares compounds with PMP22 txn; note: % of control where 0% means no effect
Target sequence (P08659 whole entry, looked up): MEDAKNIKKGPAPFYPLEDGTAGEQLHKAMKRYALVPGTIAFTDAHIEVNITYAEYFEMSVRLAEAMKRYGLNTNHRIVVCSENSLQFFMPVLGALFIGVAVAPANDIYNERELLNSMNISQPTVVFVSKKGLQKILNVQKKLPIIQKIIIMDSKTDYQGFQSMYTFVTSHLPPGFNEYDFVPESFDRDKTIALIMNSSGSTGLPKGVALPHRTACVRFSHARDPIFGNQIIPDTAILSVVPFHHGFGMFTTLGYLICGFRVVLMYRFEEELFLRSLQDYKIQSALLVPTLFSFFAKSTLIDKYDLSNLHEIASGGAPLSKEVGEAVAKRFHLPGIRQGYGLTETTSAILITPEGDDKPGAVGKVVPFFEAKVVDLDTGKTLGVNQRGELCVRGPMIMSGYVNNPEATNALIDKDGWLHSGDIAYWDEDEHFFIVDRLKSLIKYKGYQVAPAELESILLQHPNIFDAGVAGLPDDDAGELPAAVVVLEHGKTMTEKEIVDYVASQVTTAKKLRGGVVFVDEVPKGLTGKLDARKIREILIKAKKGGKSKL
S16 F2sN tox cnf = S16 Schwann cell cytotoxicity, confirmatory | shares compounds with PMP22 txn | S16 Schwann cells viability, CellTiter-Glo ATP luminescence, 24 h | Potency, µM (highest dose often 57.5 µM), for the others: top-dose activity change, negative = viability loss, hits mostly cytotoxic | 690 compounds, 7% hits | AID 1508641; note: potency is the fitted concentration of half-maximal effect; % is set by controls: 0 for no effect and ±100 for the full control effect
PMP22 txn cnf = PMP22 transcription modulation, confirmatory; 690 compounds, 22% hits; shares compounds with PMP22 txn; Potency, µM (highest dose often 57.5 µM), for the others: at the top dose activity change, negative = inhibition, hits mostly inhibitors; S16 Schwann cells Pmp22-F2sN, dual luciferase, 24 h; active = clear falling dose curves in both reporters; inconclusive = both reporters move, but less clearly or upward; inactive = either reporter flat; the % is the FLuc reporter signal; note: potency is the fitted concentration of half-maximal effect
* hit, by the source's call; i = inactive; ? = inconclusive; . = not tested or not shown; [ ] = another dose, or the depositor's remark. Unless noted, calls come from the whole dose curve; as a rule, active = well fitted curve in the direction sought with a large enough effect; inconclusive = small, poorly fitted or top-dose-only effect, or another doubt; inactive = no such curve, though single readings can be large; an effect the other way counts as inactive or inconclusive.

SMILES	PMP22 txn	SKOV3 invasion	pS6 MEF inh	p53null 32C tox	S16 viability	p53null 39C kill	NLuc sat counter	NLuc Km ctr	FLuc counter	S16 F2sN tox cnf	PMP22 txn cnf
Cc1ccc(OCCSc2nc3ccc(NC(=O)c4ccc5c(c4)OCO5)cc3s2)cc1	13.5µM*	6.4%	-3.6%	-11.1%	-0.4%	-2.9%	-2.8%	0.9%	-1.9%	?	?
O=S(=O)(Nc1cc(F)ccc1F)c1ccc2[nH]c3c(c2c1)CCCCC3	?	?	-15.8%	28.9%	8.0%	10.2%	.	.	.	.	.
CCOC(=O)c1ccc(NC(=O)c2nc(SCc3ccccc3F)ncc2Cl)cc1	-5.3%	-2.9%	-3.8%	-7.0%	9.3%	-7.3%	.	.	.	.	.
Cc1ccc(-n2[nH]c(C)c(N=Nc3cccc(-c4cccc(C(=O)O)c4)c3O)c2=O)cc1C	.	-7.5%	.	.	.	.	.	.	.	.	.
CCOc1ccccc1NC(=O)c1c(NCc2ccc(C)o2)sc2c1CCC(C)C2 (centres undefined)	2.4%	?	-9.7%	7.4%	13.2%	-13.4%	.	.	.	.	.
CCS(=O)(=O)c1nc(S(=O)(=O)c2ccc(Cl)cc2)c(NCc2ccccc2Cl)s1	4.8µM*	16.6%	-15.5%	-1.5%	-25.8%	-0.2%	?	?	8.1%	4.1%	-20.6%
Cc1nc(-c2cccc(NC(=O)c3cccs3)c2)cs1	.	.	.	1.7%	.	-9.3%	.	.	.	.	.
O=C(NC1CCOCC1)c1ccc(-c2cc(-c3cn[nH]c3-c3ccccn3)ccn2)cc1	.	-24.8%	.	.	.	.	.	.	.	.	.
COc1ccc(NC(=O)c2cc3c(s2)-c2c(C)cccc2OC3)cc1Cl	15.8µM*	20.4%	-2.8%	-11.6%	28.2µM*	-1.4%	-8.0%	-0.6%	-13.7%	?	?
Cc1c(/C=C(\C#N)C(=O)Nc2cccc(Cl)c2)c2ccccc2n1Cc1ccccc1Cl	?	-2.4%	22.4%	3.5%	-13.1%	-1.9%	-6.8%	-3.1%	-4.8%	5.6%	-13.6%
CCN(c1ccccc1)S(=O)(=O)c1ccc2[nH]cc(C(=O)NCc3ccc(C)cc3)c(=O)c2c1	13.4µM*	-6.7%	-5.0%	0.3%	0.1%	28.3%	-8.4%	-1.8%	4.9%	-8.8%	-10.5%
COc1ccc(CN2CCN(Cc3cc(=O)oc4cc(C)ccc34)CC2)c(OC)c1OC	16.8µM*	i	?	-11.3%	?	?	-15.4%	5.5%	3.3%	-28.3%	-21.2%
Cn1c(Nc2ccc(C(F)(F)F)cc2)nc2cc(Oc3ccnc(-c4ncc(C(F)(F)F)[nH]4)c3)ccc21	.	29.0%	.	.	.	.	.	.	.	.	.
COc1ccc(C2=C(C)C(=NCCCN3CCN(c4cc(C)ccc4C)CC3)NS2(=O)=O)cc1	15.2µM*	i	-3.8%	-3.5%	1.0%	-7.2%	-6.6%	-2.1%	1.7%	-5.1%	?
N=c1n(CCN2CCCCC2)c2ccccc2n1CC(O)COc1ccc(Cl)cc1Cl (centres undefined)	11.9µM*	?	3.69µM*	17.8µM*	?	12.6µM*	-17.5%	-0.2%	-21.0%	30.6µM*	?
COc1ccccc1NC(=O)CSc1nc2nccnc2c(=O)n1CCc1c[nH]c2ccccc12	13.4µM*	5.4%	0.5%	-3.3%	-16.3%	-0.3%	?	?	-14.6%	7.3%	?
COc1cccc(CNC(=O)Nc2ccc3c(c2)N(C)C(=O)c2ccccc2S3)c1	17.9µM*	16.2%	-9.7%	-6.4%	?	-3.0%	?	?	-15.7%	-2.3%	?
COc1ccc(-c2onc(C)c2C)cc1S(=O)(=O)Nc1cc(Cl)ccc1C	?	-4.2%	0.0%	12.6%	-17.2%	-2.2%	?	?	-3.3%	-16.0%	?
CCCCN(CC)C(=O)CSc1nc2n[nH]c(C)c2c(=N)n1-c1ccc(CC)cc1	16.8µM*	i	0.1%	?	?	10.2%	?	?	1.8%	13.7%	?
CCc1ccccc1NS(=O)(=O)c1ccc2oc(=O)c3ncn(C)c3c2c1	.	i	1.4%	-8.9%	.	10.8%	.	.	.	.	.
CC(=O)Nc1cccc(NC(=O)C(=O)NCCc2sc(-c3ccccc3)nc2C)c1	2.47µM*	1.0%	?	3.3%	-5.4%	-28.0%	-18.2%	?	-3.7%	-0.4%	3.64µM*
O=C(/C=C/c1cn(CC(O)CN2CCCCCC2)c2ccccc12)c1ccccc1 (centres undefined)	?	-12.1%	?	-8.9%	?	-21.5%	.	.	.	.	.
O=S(=O)(c1ccc(Cl)cc1)c1nnn2c1nc(N1CCCCC1)c1sccc12	?	-4.9%	0.1%	-0.2%	1.9%	7.2%	?	0.6%	5.2%	5.6%	?
O=C(CSc1nc2c(sc3ccccc32)c(=O)n1CCCC(=O)NC1CCCC1)Nc1ccc(F)cc1	?	i	-0.9%	-7.5%	?	-3.6%	-13.3%	12.2%	-15.1%	-30.7%	10.9µM*
CN1C(=O)c2ccccc2Sc2ccc(NC(=O)COc3ccccc3)cc21	11.9µM*	7.9%	-18.8%	3.5%	-27.4%	9.3%	?	?	0.2%	-7.8%	-31.6%
COC1=C2C[C@@H](C)C[C@H](OC)[C@@H](O)[C@@H](C)C=C(C)[C@H](OC(N)=O)[C@@H](OC)C=CC=C(C)C(=O)NC(=CC1=O)C2=O	.	-4.8%	.	.	.	.	.	.	.	.	.
CC(C)=CCCC(C)=CCCC(C)=CCSc1ccccc1C(=O)O	.	-15.4%	.	.	.	.	.	.	.	.	.
